Reference: PubChem BioAssay (NCATS)
Records with an inconclusive call do not appear. A number with no mark means an inactive call. Active and inactive are the calls of the source. Calls come from the whole dose curve; as a rule, active = well fitted inhibition curve with a large enough effect; inconclusive = small, poorly fitted or top-dose-only effect; inactive = flat fitted curve, though single readings scatter.

Assay: P-glycoprotein substrates identified in KB-8-5-11 adenocarcinoma cell line, qHTS therapeutic library screen (AID 1346987); note: nearly all actives have a fitted effect of over 65% in size
Settings: KB-8-5-11 (P-gp overexpressing) viability, CellTiter-Glo, 72 h; series mostly up to 44.5 µM; activity change, negative = cytotoxicity: at the top concentration
Outline: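 Luminescence from CellTiter-Glo, read 5 min after addition, quantified survival of KB-8-5-11 (P-gp-overexpressing) cells exposed to compounds for 72 h. AC50 was derived from concentration-response curves.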
% is set by controls: 0 for no effect and ±100 for the full control effect; potency is the fitted concentration of half-maximal effect.

Structure (SMILES)	outcome	activity change, negative = cytotoxicity	Potency
CC/C=C\C/C=C\C/C=C\CCCCCCCC(=O)OCC(O)COC1OC(CO)C(O)C(O)C1O (stereo not drawn)	inactive [at 17.3 µM]		
Cc1cc(=O)oc2c(C=O)c(O)ccc12		2.21%	
COc1cc([C@H]2c3cc(O)c(OC)cc3C[C@@H](CO[C@@H]3O[C@H](CO)[C@@H](O)[C@H](O)[C@H]3O)[C@@H]2CO)ccc1O		9.89% [at 17.3 µM]	
CC(=O)OC1C(O)C2C(C)C3=CC(=O)OC3(O)CC2C2(C)CCCC(C)(CO)C12 (stereo not drawn)	inactive [at 17.3 µM]		
CC1CC(C(O)C(C)(C)O)OC2CC3(C)C4(C)CCC5C(C)(C)C(=O)CCC5(C)C4CCC3(O)C12O (stereo not drawn)		-1.42% [at 17.3 µM]	
O=C(Nc1c(-c2cccs2)nc2ccccn12)c1ccc(Cl)cc1		3.53%	
CC(C)(O[C@@H]1O[C@H](CO)[C@@H](O)[C@H](O)[C@H]1O)C(OC(=O)/C=C\c1ccc(O)cc1)C(=O)OCc1ccc(O[C@@H]2O[C@H](CO)[C@@H](O)[C@H](O)[C@H]2O)cc1 (stereo partly drawn)		4.28% [at 17.3 µM]	
CC(C)=CCC/C(C)=C/CO[C@@H]1O[C@H](CO)[C@@H](O)[C@H](O)[C@H]1O		2.83%	
O=C1NC(Cc2c[nH]c3ccccc23)C(=O)NC1Cc1c[nH]c2ccccc12 (stereo not drawn)		4.76%	
C[C@@H]1O[C@@H](O[C@H]2[C@H](O[C@H]3CC[C@@]4(C)C(CC[C@]5(C)C4CC=C4[C@@H]6CC(C)(C)CC[C@]6(C(=O)O[C@@H]6OC[C@H](O)[C@H](O)[C@H]6O[C@@H]6O[C@@H](C)[C@H](O[C@@H]7O[C@H](CO)[C@@H](O)[C@H](O)[C@H]7O)[C@H](O)[C@H]6O)[C@H](O)C[C@]45C)C3(C)C)O[C@H](CO)[C@@H](O[C@@H]3OC[C@@H](O)[C@H](O)[C@H]3O)[C@@H]2O)[C@H](O)[C@H](O)[C@H]1O (stereo partly drawn)	inactive [at 9.29 µM]		
CC1=C2C[C@H]3O[C@@]3(C)CCC3O[C@@]3(C)C[C@@]2(O)OC1=O (stereo partly drawn)	inactive		
CC1=CC(=O)CC(C)(C)[C@H]1/C=C/C(CO)O[C@@H]1O[C@H](CO)[C@@H](O)[C@H](O)[C@H]1O (stereo partly drawn)	inactive		
CC1CC[C@]2(C(=O)O)CC[C@]3(C(=O)O)C(=CCC4[C@@]5(C)CC[C@H](OC6OC(C)C(O)C(OC7OC(CO)C(O)C(O)C7O)C6O)C(C)(C)C5CC[C@]43C)C2C1C (stereo partly drawn)	inactive [at 17.3 µM]		
COc1cc2c(cc1OC)CC(=O)N(CCCNC[C@H]1Cc3cc(OC)c(OC)cc31)CC2	inactive		
CC1(C)CCCC2(C)C1C(O)C=C(CO)C2(O)CO (stereo not drawn)	inactive		
COc1cc(O)cc(/C=C/c2ccc(O[C@@H]3O[C@H](CO)[C@@H](O)[C@H](O)[C@H]3O)cc2)c1	inactive [at 17.3 µM]		
C=C1C(=O)O[C@@H]2C[C@H](C)[C@@]3(O)C=C(C(C)=O)[C@]4(CC3C[C@H]12)C(=O)O[C@H]1C[C@@H](C)C(CCC(C)=O)=CC[C@H]14 (stereo partly drawn)	inactive [at 17.3 µM]		
CCCCNc1ncc2c(-c3ccc(CN4CCN(C)CC4)cc3)cn(C3CCC(O)CC3)c2n1 (stereo not drawn)			1300 nM (active)
OC[C@H]1O[C@@H](OC(CCCCc2ccc(O)cc2)CCc2ccc(O)cc2)[C@H](O)[C@@H](O)[C@@H]1O (stereo partly drawn)		1.22% [at 17.3 µM]	

Structure (SMILES)	outcome	activity change, negative = cytotoxicity	Potency
CC1CC(O)C2(OC1=O)OC1C(O)C3C4CCC5CC(OC6OC(CO)C(O)C(O)C6OC6OC(C)C(O)C(O)C6O)CCC5(C)C4CCC3(C)C1C2C (stereo not drawn)	inactive [at 17.3 µM]		
Cn1cc(-c2ccc3nnc(Sc4ccc5nn(C)cc5c4)n3n2)cn1		-3.93%	
COc1cc2c3c(cc4ccccc4c3c1O)NC2=O	inactive		
C=C[C@@]12COC(=O)C(=C)C1[C@@H](O)[C@H](C(=C)C(=O)OC)[C@@H](OC(=O)C(=C)CO)C2 (stereo partly drawn)		5.64% [at 17.3 µM]	
C[C@@H]1O[C@@H](O[C@H]2[C@H](O)[C@@H](O[C@@H]3O[C@H](CO)[C@@H](O)[C@H](O[C@@H]4O[C@H](CO)[C@@H](O)[C@H](O)[C@H]4O)[C@H]3O)[C@H](O[C@H]3CC[C@@]4(C)C(=CC[C@@H]5C4CC[C@@]4(C)C5C[C@@H]5OC6(CC[C@@](C)(CO[C@@H]7O[C@H](CO)[C@@H](O)[C@H](O)[C@H]7O)O6)[C@@H](C)[C@@H]54)C3)O[C@@H]2CO)[C@H](O)[C@H](O)[C@H]1OC1OC(CO)C(O)C(O)C1O (stereo partly drawn)	inactive [at 9.29 µM]		
COC(=O)c1cc(OC)cc(OC)c1C(=O)c1c(OC)cc2c(c1O)C1CCCC(C)(O2)O1 (stereo not drawn)	inactive [at 17.3 µM]		
CC1=CCC(C(C)(C)O[C@@H]2O[C@H](CO[C@@H]3O[C@@H](C)[C@H](O)[C@@H](O)[C@H]3O)[C@@H](O)[C@H](O)[C@H]2O)CC1 (stereo partly drawn)	inactive [at 17.3 µM]		
CC(=O)N[C@H]1[C@H](O[C@H]2CC[C@@]3(C)C(CC[C@]4(C)C3CC=C3[C@@H]5CC(C)(C)CC[C@]5(C(=O)OC5OCC(O)C(O)C5O)CC[C@]34C)C2(C)C)O[C@H](COC2OC(C)C(O)C(OC3OC(C)C(O)C(O)C3O)C2O)[C@@H](O)[C@@H]1O (stereo partly drawn)		4.96% [at 9.29 µM]	
CC1(C=O)CC[C@]2(C(=O)O[C@@H]3O[C@H](CO)[C@@H](O)[C@H](O)[C@H]3O)CC[C@]3(C)C(=CCC4[C@@]5(C)C[C@H](O)[C@H](O[C@@H]6OC[C@@H](O)[C@H](O)[C@H]6O)[C@@](C)(CO)C5CC[C@]43C)C2C1 (stereo partly drawn)	inactive [at 9.29 µM]		
CC1=C(C)C(=O)OC(C(C)C2CCC3C4C5OC5C5(O)CC(OC6OC(CO)C(OC7OC(C)C(O)C(O)C7O)C(O)C6O)CC(O)C5(C)C4CCC23C)C1 (stereo not drawn)	inactive [at 17.3 µM]		
C=C1C[C@]23C[C@H]1CC[C@H]2C1=C[C@H]2OC(=O)[C@@](C)([C@H]1[C@@H]3C(=O)O)[C@H]2O	inactive		
N#Cc1c(Oc2ccc(F)c(NC(=O)Cc3cccc(C(F)(F)F)c3)c2)ccc2nc(NC(=O)C3CC3)sc12			7310 nM (active)
COc1cc(N2CCOCC2)ccc1Nc1ncc(Cl)c(Nc2ccccc2NS(C)(=O)=O)n1			1640 nM (active)
O=C(c1ccc2nccnc2c1)N1CCCCC1	inactive		
O=C(NOCC(O)CO)c1ccc(F)c(F)c1Nc1ccc(I)cc1F (stereo not drawn)		-0.916%	
OC1CCC(Nc2ncc3nc(Nc4c(F)cc(F)cc4F)n([C@H]4CCOC4)c3n2)CC1 (stereo partly drawn)		5.83%	
COc1c2c(c(C)c3c1C(=O)OC3)O[C@@]1(C)CC(O)C(C(C)(C)O)[C@](C)(CCC(=O)O)[C@H]1C2 (stereo partly drawn)	inactive [at 17.3 µM]		
C[C@H](NC(c1cccc2[nH]c(=O)c(=O)[nH]c12)P(=O)(O)O)c1ccc(Br)cc1 (stereo partly drawn)		9.66%	
CC1OC(OC2C(C)OC(OC3C(OC(=O)C45CCC(C)(C)CC4C4=CCC6C7(C)CCC(OC8OC(C(=O)O)C(O)C(O)C8OC8OC(CO)C(O)C(OC9OC(C)C(O)C(O)C9O)C8O)C(C)(CO)C7CCC6(C)C4(C)CC5)OC(CO)C(O)C3O)C(O)C2O)C(O)C(O)C1O (stereo not drawn)		1.71% [at 9.29 µM]	
